Assay results: PubChem BioAssay (NCATS)
Inconclusive results are not listed. Where a call stands in place of a potency, no number is given. Calls of active or inactive are those of the source. Calls follow the shape of the dose curve; as a rule, active = well fitted cell-killing curve with a large enough effect; inconclusive = small, poorly fitted or top-dose-only effect; inactive = flat fitted curve, though single readings scatter.

Experiment: qHTS of pediatric cancer cell lines to identify multiple opportunities for drug repurposing: Confirmatory screen for SK-N-SH cells (AID 1347129);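 also: cells exposed to compound for 48 h before viability read; nearly all actives have a fitted effect of over 60% in size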
Details: SK-N-SH neuroblastoma cell viability; series mostly up to 46.1 µM
Procedure, shortened: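 Cells (500-1,000/well) rested 5 h, then received compounds for 48 h; metabolically active cells were measured by CellTiter-Glo luminescence. Final concentrations spanned up to 46 µM (MIPE, 11-point) or 0.59 nM-46 µM (NPC, 8-point) in primary screens, 11-point in follow-ups.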
Potency is read from the fitted curve at half-maximal effect.

SMILES | Potency
CC(S)C(=O)NCC(=O)O (centres undefined) | inactive
Nc1ccn([C@@H]2O[C@H](CO)[C@@H](O)C2O)c(=O)n1 (some centres undefined) | inactive
CS(=O)(=O)OCCCCOS(C)(=O)=O | inactive
Nc1ncn([C@H]2C[C@H](O)[C@@H](CO)O2)c(=O)n1 | inactive
COc1cc(C(C)=O)ccc1OCCCN1CCC(c2noc3cc(F)ccc23)CC1 | inactive
c1cnc2cc3c(cc2n1)C1CNCC3C1 | inactive
C[C@]12CCC(=O)C=C1CC[C@@H]1[C@H]2[C@@H](O)C[C@@]2(C)[C@H]1CC[C@]2(O)C(=O)CO | inactive
CC(C)C[C@H](NC(=O)[C@H](Cc1ccccc1)NC(=O)c1cnccn1)B(O)O | 0.0332 µM (active)
Oc1ccc(-c2nc(-c3ccc(F)cc3)c(-c3ccncc3)[nH]2)cc1 | 5.26 µM (active)
O=C(CCc1ccc(O)cc1)c1c(O)cc(O)cc1O | inactive
CCN(CC)C(=S)SSC(=S)N(CC)CC | inactive
Cc1ccc(NC(=O)c2ccc(CN3CCN(C)CC3)cc2)cc1Nc1nccc(-c2cccnc2)n1 | inactive
Cc1c(C(=O)NN2CCCCC2)nn(-c2ccc(Cl)cc2Cl)c1-c1ccc(Cl)cc1 | inactive
O=C(NCC1CCCCN1)c1cc(OCC(F)(F)F)ccc1OCC(F)(F)F (centres undefined) | inactive
O=C1c2c(O)cc(O)cc2OC(c2ccc(O)c(O)c2)C1O (centres undefined) | inactive
CCN(CCO)CCCC(C)Nc1ccnc2cc(Cl)ccc12 (centres undefined) | inactive
C=C(c1ccc(C(=O)O)cc1)c1cc2c(cc1C)C(C)(C)CCC2(C)C | inactive
CN(C)c1ccc(O)c2c1C[C@H]1C[C@H]3[C@H](N(C)C)C(=O)C(C(N)=O)=C(O)[C@@]3(O)C(=O)C1=C2O | 11.8 µM (active)
Cc1cc(C2CCCCC2)n(O)c(=O)c1 | 2.35 µM (active)
CN(C)c1ccc2nc3ccc(=[N+](C)C)cc-3sc2c1 | 4.18 µM (active)
Nc1nc(OCc2ccccc2)c2[nH]cnc2n1 | inactive
CCN(CC)CCOc1ccc(Nc2ncc3cc(-c4c(Cl)cccc4Cl)c(=O)n(C)c3n2)cc1 | 0.833 µM (active)
Cc1nc(Nc2ncc(C(=O)Nc3c(C)cccc3Cl)s2)cc(N2CCN(CCO)CC2)n1 | 4.18 µM (active)
CCOc1cc(CC(=O)N[C@@H](CC(C)C)c2ccccc2N2CCCCC2)ccc1C(=O)O | inactive
